Active and inactive are the calls of the source. Calls follow the shape of the dose curve; as a rule, active = well fitted curve in the direction sought with a large enough effect; inconclusive = small, poorly fitted or top-dose-only effect, or another doubt; inactive = no such curve, though single readings can be large or run the other way.
Experiment: Cellular Toxicity (caspase-3) BJ (AID 658)
Settings: BJ fibroblasts, luminescence, normalized: DMSO 0%, staurosporine 100%; series mostly up to 91.7 µM; caspase-3 activation: at the top concentration
Description: NIH Chemical Genomics Center [NCGC]
NIH Molecular Libraries Screening Centers Network [MLSCN]
National Institutes of Environmental Health Sciences [NIEHS]
National Toxicology Program [NTP]
We have developed a 1536-well cell-based assay for quantitative high throughput screening (qHTS) against a number of cell lines to determine in vitro caspase 3/7 activity of small molecules. This particular assay uses BJ cell line which is derived from normal human foreskin fibroblast.
NCGC Assay Protocol Summary:
The Caspase-Glo 3/7 assay (Promega) is a homogeneous method to measure caspase-3 and caspase-7 activities in cultured cells. The quantitation of caspase 3/7 activity is based on the cleavage of a peptide-aminoluciferin substrate. After caspase cleaves the substrate the free aminoluciferin is liberated and serves as the substrate of luciferase, which generates the light. The luminescent signal is proportional to amount of caspase 3/7 activity present.
Using the Caspase-Glo 3/7 assay, the amount of caspase 3/7 activity was measured in the BJ cell line with complete culture medium following compound treatment for 16 hours. The assay was performed in opaque white 1536-well plates. In the screen, staurosporine and tamoxifen were used as positive controls. Library compounds were measured for their ability to cause the activation of caspase 3/7 in the cell line, as reflected by an increase in luminescence signal, in a concentration-dependent manner. Data were normalized to the controls for basal activity (DMSO only) and 100% stimulation (10 uM staurosporine). AC50 values were determined from concentration-response data modeled with the standard Hill equation.
qHTS protocol for caspase 3/7 assay in the BJ cells
[Step] [Parameter] [Value] [Description]
1. Reagent; 5 uL; 1000 the BJ cells/well
2. Time; 5 hr; 37 °C incubation
4. Controls; 23 nL; Tamoxifen 0.23 uM to 100 uM & staurosporine 1.4 pM to 100 uM
5. Time; 16 hr; 37 °C incubation
6. Reagent; 5 uL; Caspase-Glo 3/7 reagent
7. Time; 1 hr; Room Temperature
8. Detection; Luminescence; Viewlux plate reader
Keywords: caspase 3/7, apoptosis, the BJ cell line, luminescence, NTPHTS, NTPHTS_NCGC, NIEHS, EPA, DSSTox, MLSMR, MLSCN, NIH Roadmap, qHTS, NCGC

Structure (SMILES) | caspase-3 activation
CCOP(=S)(OCC)SCCSCC | -1.03% (inactive)
C=CC(=O)OCCN(C)C | 0.76% (inactive)
O=[N+]([O-])c1cccc2c([N+](=O)[O-])cccc12 | 0.27% (inactive)
CCCCCC[N+](=O)[O-] | -0.485% (inactive)
CCCCC(CC)COC(=O)c1ccc(C(=O)OCC(CC)CCCC)c(C(=O)OCC(CC)CCCC)c1 (stereo not given) | 1.04% (inactive)
CC(C)OC(=O)Cc1ccccc1 | -1.85% (inactive)
CC(C)(COCC1CO1)COCC1CO1 (stereo not given) | 0.752% (inactive)
O=[N+]([O-])c1ccccc1CCl | 2.52% (inactive)
C1CC2OC2CC1C1CO1 (stereo not given) | -4.12% (inactive)
ClCCOCOCCCl | -0.359% (inactive)
ClCc1ccccn1 | -0.023% (inactive)
BrCCc1ccccc1 | 2.72% (inactive)
Clc1ccc(C(Cl)(Cl)Cl)c(Cl)c1 | -0.189% (inactive)
CC(Cl)(Cl)Cl | -0.103% (inactive)
c1ccoc1 | -0.775% (inactive)
CC(C)[N+](=O)[O-] | -0.659% (inactive)
O=C(O)c1cc(Cl)ccc1Cl | -1.59% (inactive)
CC(C)CON=O | 0.42% (inactive)
C(CCOCC1CO1)COCC1CO1 (stereo not given) | 0.517% (inactive)
O=c1ccc(=O)[nH][nH]1 | -1.28% (inactive)

Structure (SMILES) | caspase-3 activation
O=P(OCCCl)(OCCCl)OCCCl | 0.875% (inactive)
O=Cc1ccc2c(c1)OCO2 | 1.32% (inactive)
O=C(O)C(Cl)Br (stereo not given) | -0.099% (inactive)
O=Cc1ccc(Cl)cc1Cl | -0.631% (inactive)
Nn1cnnc1 | -1.36% (inactive)
Nc1cccc2ccccc12 | -0.891% (inactive)
C/C=C/CC#N | -1.54% (inactive)
Cc1cc(-c2cc(C)c(N)c(C)c2)cc(C)c1N | 0.377% (inactive)
OCCCCO | -1.75% (inactive)
C=CC=O | -1.73% (inactive)
CCN(CC)N=O | 0.506% (inactive)
CN(C)c1ccc(N(C)C)cc1 | -3.31% (inactive)
S=c1[nH]c2ccccc2[nH]1 | 1.75% (inactive)
CCCCCCCCCCCOC(=O)c1ccccc1C(=O)OCCCCCCCCCCC | -1.01% (inactive)
c1ccc2c(c1)CCNC2 | 0.939% (inactive)
CCCCC(=O)Cl | -0.591% (inactive)
BrC(Br)Br | -0.477% (inactive)
CN(C)C(=O)Cl | 0.477% (inactive)
CN(C)c1ccc(N)cc1 | -6.76% (inactive)
CSSC | 0.585% (inactive)
